# Results as given in PubChem BioAssay (NCI).
# Compounds without any hit were thinned out: in the full panel of roughly 83,000, 20% have a hit.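 A percent growth of 40 corresponds to 60% growth inhibition; 0 means no net growth; -100 means all cells died. Active threshold: below 10.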 Activity calls are given as the source filed them.
# Tested on: CCRF-CEM leukemia
# Assay: NCI-60 one-dose screen, 48 h (100 = growth as untreated, 0 = no growth, -100 = all killed)
# Settings: 10 µM unless noted
row,Structure (SMILES),growth
1,Cc1cccc(NC(=O)[C@]23CCC(C)(C)CC2C2=CCC4[C@@]5(C)C[C@@H](O)[C@H](O)[C@@](C)(CO)C5CC[C@@]4(C)[C@]2(C)CC3)c1 (some centres undefined),15.8% (inactive)
2,CCCCSc1nc(NCCc2c[nH]c3ccccc23)c(C#N)c(-c2ccc(F)cc2)n1,36.5% (inactive)
3,COc1ccc(-c2ccnc(SCc3cc4cc(Cl)ccc4[nH]c3=O)n2)cc1,79.1% (inactive)
4,O=c1[nH]c2ccccc2cc1CSc1nccc(-c2ccc3ccccc3c2)n1,33.1% (inactive)
5,CCCCCCCCc1ccc(S(=O)(=O)Nc2ccc(CC)cc2C(=O)O)cc1,77.9% (inactive)
6,CCCCCCCCc1ccc(C(=O)Nc2cccc(P(=O)(O)O)c2)cc1,79.6% (inactive)
7,O=C(c1ccc(Cl)cc1)c1ccc(OCCCN2CCN(c3ccncc3)CC2)cc1,21.5% (inactive)
8,CCCCSc1nc(NCCc2c[nH]c3ccccc23)c(C#N)c(-c2ccccc2)n1,8.29% (active)
9,CC(=O)OC[C@@]1(C)C2CC[C@]3(C)C(CC=C4C5CC(C)(C)CC[C@]5(C(=O)Nc5cccc(C)c5)CC[C@]43C)[C@@]2(C)C[C@@H](OC(C)=O)[C@@H]1OC(C)=O (some centres undefined),30.4% (inactive)
10,COc1ccc(C(SCCNCc2cc(N(C)C)ccn2)(c2ccccc2)c2ccccc2)cc1,4.47% (active)
11,O=c1onc(-c2cc3ccccc3nc2Cl)n1-c1cccc2ccccc12,33% (inactive)
12,COc1ccc2c(c1)C(=N/N=C(\C)c1ccc(OC)c(S(N)(=O)=O)c1)C(=O)N2,74% (inactive)
13,CCCSc1nc(NCCc2c[nH]c3ccccc23)c(C#N)c(-c2ccc(F)cc2)n1,33.6% (inactive)
14,O=c1[nH]c2ccccc2cc1CSc1cccc(Nc2nccc(-c3ccc4ccccc4c3)n2)c1,46.8% (inactive)
15,CCN(CC)c1ccnc(CNCCSC(c2ccccc2)(c2ccccc2)c2ccc(C)cc2)c1,-40.9% (active)
16,CC1(C)CC[C@]2(C(=O)Nc3ccc(Br)cc3)CC[C@]3(C)C(=CCC4[C@@]5(C)C[C@@H](O)[C@H](O)[C@@](C)(CO)C5CC[C@]43C)C2C1 (some centres undefined),-19.8% (active)
17,CCC(C)(C)c1ccc(OCCCCCCN2CCN(c3ccncc3)CC2)cc1,-23.4% (active)
18,Cc1ccc(C(=O)CSc2nc3ccc(F)cc3c(=O)n2-c2ccc(Cl)cc2)cc1,75.8% (inactive)
19,Cc1sc(C(NC(=O)OCCn2c([N+](=O)[O-])cnc2C)C(F)(F)Cl)nc1-c1ccc(OC(F)(F)F)cc1 (centres undefined),-17.4% (active)
